Source: PubChem BioAssay
RORgamma inh: inhibitors of mouse ROR gamma transcriptional activity | Potency, µM (top dose mostly 53.6 µM), most hits filed as inhibitors | hit rate 5.4% among 310,000 | AID 2551 | Drosophila S2 Gal4-RORgamma UAS-luciferase reporter, 20 h | P51450; note: nearly all actives have a fitted effect of over 60% in size
Target sequence (P51450 whole entry, looked up, the tested form may be a part): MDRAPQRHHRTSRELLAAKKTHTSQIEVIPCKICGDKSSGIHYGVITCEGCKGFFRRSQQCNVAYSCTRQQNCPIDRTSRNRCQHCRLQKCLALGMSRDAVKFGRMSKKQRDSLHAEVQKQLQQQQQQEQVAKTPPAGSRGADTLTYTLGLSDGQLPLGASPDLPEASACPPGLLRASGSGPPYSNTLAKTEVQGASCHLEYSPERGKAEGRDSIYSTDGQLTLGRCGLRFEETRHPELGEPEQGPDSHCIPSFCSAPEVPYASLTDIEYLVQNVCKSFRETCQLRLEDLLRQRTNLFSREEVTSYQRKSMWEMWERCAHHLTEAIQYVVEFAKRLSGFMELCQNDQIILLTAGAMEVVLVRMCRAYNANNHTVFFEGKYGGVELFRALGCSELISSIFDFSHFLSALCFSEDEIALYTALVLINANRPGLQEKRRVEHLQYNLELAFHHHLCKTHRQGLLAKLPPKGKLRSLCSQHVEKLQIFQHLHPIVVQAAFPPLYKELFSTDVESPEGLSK
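Compounds are pin-transferred onto Drosophila Schneider cells expressing a copper-inducible Gal4–ROR gamma transactivation domain fusion. After 1 hr, copper sulfate is added to 700 uM final; luciferase is read 20 hr later.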
TDP1 cell CPT: growth inhibition of DT40 Tdp1-/-;hTDP1 cells with camptothecin (screen for TDP1 inhibitors); chicken DT40 Tdp1-/-;hTDP1 cells + 20 nM CPT, ATP luminescence, 48 h; Potency, µM (highest dose often 46.2 µM), usual class: inhibitors; hit rate 12% among 420,000; note: nearly all actives have a fitted effect of over 55% in size
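Chicken DT40 Tdp1-/- cells complemented with human TDP1, 400 cells/well, exposed to compounds plus 20 nM camptothecin for at least 48 h at 37 C; viability read as ATP content by CellTiter-Glo luminescence.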
Gal4-VP16 FLuc: Gal4-VP16 reporter inhibition counter-screen. AID 2546. Drosophila S2 Gal4-VP16 UAS-luciferase, luminescence, 20 h. Potency, µM (series often up to 53.6 µM), usual class: inhibitors. hit rate 3.5% among 310,000;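 note: Gal4-VP16 expression switched on by copper sulfate through the metallothionein promoter; nearly all actives have a fitted effect of over 50% in size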
ELG1 repair inh: blocks ELG1-dependent DNA repair in HEK293T cells | HEK293T ELG1-luciferase reporter, luminescence, 16 h; DNA damage induced by 5-fluorouridine | hit rate 2.3% among 330,000 | Potency, µM (highest dose often 46.1 µM), most hits filed as inhibitors | AID 504467; note: nearly all actives have a fitted effect of over 55% in size
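Quantitative HTS, concentration-response format. 2,000 cells/well co-treated with 5-fluorouridine and compound, 16 hr in 5% CO2 at 37 °C; ONE-Glo luminescence read after 30 min.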
TDP1 cell noCPT: qHTS for Inhibitors of human tyrosyl-DNA phosphodiesterase 1 (TDP1): qHTS in cells in absence of CPT | DT40 Tdp1-/- hTDP1 cells, no CPT, ATP luminescence, 48 h | AID 686978, 2013 | hit rate 15% among 420,000 | Potency, µM (series often up to 46.2 µM), actives largely listed as inhibitors; note: nearly all actives have a fitted effect of over 55% in size
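A cellular qHTS used chicken DT40 cells lacking endogenous Tdp1 but carrying stably transfected human TDP1. Compounds were applied without camptothecin, and cell growth kinetics were judged by ATP-dependent luminescence after ≥48 hr.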
ALOX12 inh: ALOX12 (human) lipoxygenase inhibition. AID 1671190. purified 12hLO, xylenol orange hydroperoxide absorbance. Potency, µM (top dose mostly 108 µM), hits mostly inhibitors. hit rate 1.1% among 580,000
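Purified human 12hLO at 150 nM in 25 mM Hepes, 0.01% Triton X-100, pH 7.0, preincubated 15 min at room temperature with compound. Reaction started with 40 uM arachidonic acid, 30 min at room temperature. Hydroperoxide measured by Fe-xylenol orange, 573/405 nm absorbance ratio.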
Numbers stand for hits; – = inactive; ? = inconclusive; · = not tested or not shown; ! = not confirmed by another sample; [ ] = another dose, or the depositor's remark. Rows were chosen to be rich in hits. Some 15% of all compounds tested hit in one or more screens of this group. Calls come from the whole dose curve; as a rule, active = well fitted curve in the direction sought with a large enough effect; inconclusive = small, poorly fitted or top-dose-only effect, or another doubt; inactive = no such curve, though single readings can be large; an effect the other way counts as inactive or inconclusive.

SMILES	RORgamma inh	TDP1 cell CPT	Gal4-VP16 FLuc	ELG1 repair inh	TDP1 cell noCPT	ALOX12 inh
C#CCN1CCC(C(=O)NC2CCN(C(=O)C3CCCCC3)CC2)CC1	·	·	·	·	·	–
Cc1c(O)ccc2c3c(c(=O)oc12)CCCC3	–	?	–	–	?	–
Cc1cc(C)nc(NC2=NCC(=O)N2c2ccc(C)c(Cl)c2)n1	·	·	·	·	·	–
CCCCc1c(O)nc(SCC(=O)c2ccccc2)n(-c2ccccc2)c1=O	–	2.9µM	–	–	2.6µM	–
Cc1nn(Cc2c(Cl)cccc2Cl)c(C)c1N	–	–	–	–	–	–
CCOC(=O)c1c(S(=O)(=O)N2CCCC(C(=O)N3CCN(c4ccc(F)cc4)CC3)C2)c(C)n(C)c1C (configuration not stated)	·	23.1µM	·	·	?	–
NS(=O)(=O)c1ccccc1[N+](=O)[O-]	·	·	·	·	·	–
COc1cc(C(=O)Nc2nnc(C3=COCCO3)o2)cc(OC)c1OC	2.5µM	–	2.8µM	–	–	–
Cn1cnc2c1c(=O)n(CCCSCc1cccc3ccccc13)c(=O)n2C	·	·	·	·	·	–
CCOC(=O)/C(C#N)=C/C=C1\C=Cc2ccccc2N1CC	–	21µM	–	?	23µM	–
CCCCC(=O)Nc1c(C(=O)N2CCN(c3ccccc3)CC2)oc2ccccc12	·	14.6µM	·	·	9.2µM	–
C=CCn1c(=O)/c(=C\c2ccccn2)s/c1=C(/C#N)C(=O)NCC1CCCO1 (configuration not stated)	–	–	–	–	–	–
Cc1ccc2c(=O)cc(C(=O)N(Cc3ccccc3)Cc3ccco3)oc2c1C	·	·	·	·	·	35.5µM
O=C(c1ccc2c(=O)n3c(nc2c1)CCCCC3)N1CCN(c2cccc(Cl)c2)CC1	–	18µM	–	?	23µM	–
COC(=O)Cc1ccc(NC(=S)NCc2ccccc2OC)cc1	8.9µM	?	25µM	–	?	?
Cc1c(C(=O)O)sc2nc(-c3cccs3)cc(C(F)(F)F)c12	–	–	–	–	?	?
CC(C(=O)Nc1ccccc1-c1ccccc1)N1CCCCC1 (configuration not stated)	–	–	–	–	?	–
COc1ccc2[nH]c(S(=O)Cc3ncc(C)c(OC)c3C)nc2c1 (configuration not stated)	–	?	–	–	16µM	?
CCCN(CC(=O)Nc1ccccc1C(=O)c1ccccc1)Cc1nnc(-c2ccco2)o1	·	·	·	·	·	–
Cc1cccc(NC(=O)CCN2CCN(C)CC2)c1	–[1.91 µM]	–	–	–	–	–
COc1ccc([C@@H]2[C@@H](C(=O)N3CCOCC3)CC(=O)N2C(=O)c2ccccc2)cc1	·	·	·	·	·	–
CC(C)Oc1cccc(-c2cc(C(=O)N3CCN(S(C)(=O)=O)CC3)c3ccccc3n2)c1	–	?	–	?	10µM	–
COc1cc(S(=O)(=O)N2CCN=C2c2ccccc2)ccc1F	–	?	–	–	23µM	–
Oc1ccc(NCc2cccs2)cc1	?	?	?	–	13µM	?
Cc1nc2ccccc2c(=O)n1/N=C/c1ccc([N+](=O)[O-])o1	?	·	?	–	·	·
SMILES	RORgamma inh	TDP1 cell CPT	Gal4-VP16 FLuc	ELG1 repair inh	TDP1 cell noCPT	ALOX12 inh
COC(=O)C1=C(C)N(c2ccc(C(=O)OC)cc2)C(=O)C1	–	?	–	–	?	?
Cc1cc(C)c2c(=O)n3c(nc2c1)C(Cc1ccc(O)cc1)NC(=O)c1cccnc1-3 (configuration not stated)	·	?	·	·	18µM	–
Cc1ccc(/C=C2/Sc3ccccc3N(CC(=O)NCC3CCCO3)C2=O)cc1 (configuration not stated)	–	?	–	–	?	·
CCOc1ccc(NC(=O)CSc2nccc(-c3ccc(Br)cc3)n2)cc1	·	·	·	·	·	–
Cc1ccc(-c2nn(-c3ccccc3)cc2C2SCC(=O)N2Cc2ccccc2)o1 (configuration not stated)	11µM	13µM	?	?	8.2µM	32µM
Cc1cccc(C)c1NC(=O)CN(CC(=O)Nc1c(C)cccc1C)Cc1nc2ccccc2o1	·	·	·	·	·	–
CCC(Sc1ncnc2sc3c(c12)CCCC3)C(=O)OC(C)C (configuration not stated)	·	18.4µM	·	·	?	–
O=C(C[C@H]1C/C=C\CC[C@H](Cc2ccc(F)cc2)C(=O)O[C@@H](c2ccccc2)CNC1=O)N[C@H](CO)Cc1ccccc1	·	?	·	20.6µM	?	?
CN(CC(=O)Nc1cccc(F)c1)Cc1ncc(-c2ccccc2)o1	·	·	·	·	·	–
Cc1cc(C)c(S(=O)(=O)c2ccccc2C)c(SCC(C)C)n1	?	?	?	–	23µM	–
COc1ccc(-c2cc(N3CCCC(NC(=O)c4cc(OC)cc(OC)c4)C3)n[nH]2)cc1 (configuration not stated)	·	·	·	·	·	–
Clc1ccc(CSc2ncnc3c2ncn3C2CCCCO2)cc1 (configuration not stated)	·	?	·	·	16µM	–
Cc1ccc(C2Cn3nnc(-c4noc(-c5nn(C)c6ccccc56)n4)c3CO2)cc1 (configuration not stated)	·	·	·	·	·	–
CC(=O)c1cccc(-c2ccnc3c2CC(C(=O)Nc2ccc(Cl)c(C(F)(F)F)c2)O3)c1 (configuration not stated)	·	21µM	·	·	?	?
COc1ccc(-c2nnc(CSc3nc(C)c(C)n3C3CCCC3)o2)cc1	·	·	·	·	·	–
CCCCC[C@@H](C)N1C[C@@H](COCc2ccccc2)Oc2cc(N3CCC[C@H]3C(N)=O)ccc2S1(=O)=O	·	?	·	·	16µM	–
O=C1CC(c2cccc(Cl)c2)c2cc3c(cc2N1)CCC3 (configuration not stated)	?	4.6µM	?	–	2.9µM	?
CC(C)(C)C1CCC(C(=O)OCC(=O)c2ccc(Cl)c(Cl)c2)CC1 (configuration not stated)	·	·	·	·	·	–
COCc1nc(C2CCCN(C(=O)COc3ccc(F)cc3)C2)no1 (configuration not stated)	·	·	·	·	·	–
CN1CCN(CC#Cc2ccccc2)CC1CCO (configuration not stated)	–	–	–	–	–	?
Cc1ccc(/C=C2\SC(=S)N(C3CCS(=O)(=O)C3)C2=O)cc1 (configuration not stated)	–	?	–	–	15µM	–
COc1cc(NC(=O)Cn2ncc(Cl)c(Cl)c2=O)c(C)cc1[N+](=O)[O-]	2µM	2.91µM	7.08µM	?	4.61µM	–
CCCCc1c(O)nc(SCC(=O)c2ccccc2)n(-c2ccccc2OC)c1=O	–	–	–	–	8.2µM	?
O=C(Nc1cccc(C(F)(F)F)c1)C1Cc2c(-c3ccccc3)ccnc2O1 (configuration not stated)	·	?	·	·	25.9µM	?
